According to PubChem BioAssay (NCATS):
Inconclusive results are not listed. Calls of active or inactive are those of the source. The call rests on the fitted dose curve; in most records, active means well fitted curve in the direction sought with a large enough effect; inconclusive means small, poorly fitted or top-dose-only effect, or another doubt; inactive means no such curve, though single readings can be large; an effect the other way counts as inactive or inconclusive.

Tests used:
[1] = target: Glutathione peroxidase 1 (Homo sapiens) (UniProt P07203); assay: Primary qHTS Assay for Inhibitors of Recombinant Selenoprotein Glutathione Peroxidase 1 (GPX1) (AID 1845191); further: nearly all actives have a fitted effect of over 65% in size; further: potency means the concentration at half of the fitted maximal effect
How it was run: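 10 nM GPX1 + cpd, 30 min RT; start w/ 1 mM GSH, 0.5 mM cumene hydroperoxide, 0.5 mM NADPH, 100 nM GR, 0.01% BSA; buffer 50 mM Tris-HCl pH 7.5, 2 mM EDTA, 150 mM NaCl; Fl 340/450, 0 & 15 min.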

[2] = target: Phospholipid hydroperoxide glutathione peroxidase GPX4 (Homo sapiens) (UniProt P36969); assay: Primary qHTS Assay for Inhibitors of Recombinant Selenoprotein Glutathione Peroxidase 4 (GPX4) (AID 1845192); further: nearly all actives have a fitted effect of over 65% in size; further: potency means the concentration at half of the fitted maximal effect
How it was run: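 NADPH consumption, followed by fluorescence at 340/450 nm between 0 and 15 min, reports GPX4 activity via coupled glutathione reductase (100 nM). Enzyme 200 nM was pre-exposed to compound 30 min; 0.5 mM cumene hydroperoxide and 1 mM GSH served as substrates.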

[3] = target: Luciferin 4-monooxygenase (Photinus pyralis) (UniProt P08659); assay: Primary firefly luciferase (FLuc) qHTS assay for identification of artifact compounds. (AID 1845220); further: nearly all actives have a fitted effect of over 60% in size
How it was run: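 FLuc 10 nM; luciferin 10 uM; ATP 10 uM; Tris-acetate pH 7.6, Mg-acetate 10 mM; 15 min RT preincubation; 5 min reaction; luminescence.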

[4] = Primary fluorescence-based thiol-reactive (MSTI) qHTS assay for identification of artifact compounds. (AID 1845221); further: nearly all actives have a fitted effect of over 65% in size; further: potency means the concentration at half of the fitted maximal effect
How it was run: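 Reactivity toward the thiol probe MSTI (4 uM) is scored by fluorescence at Ex/Em 525/598 nm after 1 h at room temperature. Acetyl-MSTI and MSTI define the activity scale.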

[5] = system: Nanoluciferase (engineered Oplophorus gracilirostris luciferase); assay: Primary Nanoluciferase (NLuc) qHTS assay for identification of artifact compounds. (AID 1845222); further: potency means the concentration at half of the fitted maximal effect
How it was run: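 NLuc from S16 cell medium (1:55) plus test compounds, 15 min, room temperature. Luminescence after Nano-Glo (1:100) addition, 5 min.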

[6] = Primary redox qHTS assay for identification of artifact compounds. (AID 1845223)
How it was run: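 Amplex Red (25 uM) and HRP (250 mU/mL) in HBSS, with compounds for 15 min, then 250 uM DTT for 30 min, room temperature, dark. Fluorescence 525/598 nm read; normalized to DMSO and 10 uM DA3003; Hill fit.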

Measured: Potency

Chain of Phospholipid hydroperoxide glutathione peroxidase GPX4 (Homo sapiens) (P36969 whole entry, looked up): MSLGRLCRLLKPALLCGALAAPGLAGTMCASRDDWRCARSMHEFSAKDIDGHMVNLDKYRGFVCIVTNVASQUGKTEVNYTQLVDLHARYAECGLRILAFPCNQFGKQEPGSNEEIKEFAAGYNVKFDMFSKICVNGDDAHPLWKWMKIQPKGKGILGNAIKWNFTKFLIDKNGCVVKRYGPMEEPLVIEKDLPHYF
Chain of Glutathione peroxidase 1 (Homo sapiens) (P07203 whole entry, looked up): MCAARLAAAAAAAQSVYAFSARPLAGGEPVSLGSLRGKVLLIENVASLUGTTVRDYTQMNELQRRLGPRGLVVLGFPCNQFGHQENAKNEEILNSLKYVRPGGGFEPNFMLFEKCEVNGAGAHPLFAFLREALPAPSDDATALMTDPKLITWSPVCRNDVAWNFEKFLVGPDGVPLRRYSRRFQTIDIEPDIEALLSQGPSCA

CN(C)N(C)C(=O)[C@@]1(Cc2ccccc2)CCCN(C(=O)[C@@H](Cc2c[nH]c3ccccc23)NC(=O)C(C)(C)N)C1
inactive: [1] | [2] | [3] | [4] | [5] | [6]

C[C@H](Oc1cc(-n2cnc3ccc(CN4CCN(C)CC4)cc32)sc1C(N)=O)c1ccccc1C(F)(F)F
inactive: [1] | [2] | [3] | [4] | [5] | [6]

OC1(CN2CCC(COc3noc4cccc(O[C@@H]5CCOC5)c34)CC2)CCOCC1
inactive: [1] | [2] | [3] | [4] | [5] | [6]

C/C=C\NC(=O)C1NC(=O)C(CC(N)=O)NC(=O)C(NC(=O)C(=O)C(C)CC)Cc2ccc(O)c(c2)-c2cccc3c2NC(=O)C3(O)C1O (centres undefined)
inactive: [1] | [2] | [3] | [4] | [5] | [6]

Cc1cc(Nc2nc(-c3ccccc3)nc3ccccc23)n[nH]1
inactive: [1] | [2] | [3] | [4] | [5] | [6]

CC1=C2C[C@@]3(C)C(CCC[C@@H]3C)C(O)C2OC1=O (some centres undefined)
inactive: [1] | [2] | [3] | [4] | [5] | [6]

COc1ccc(C2(CNC(=O)c3ccc(NC(=O)c4ccco4)cc3)CCOCC2)cc1
inactive: [1] | [2] | [3] | [4] | [6]

COc1ccc(S(=O)(=O)Nc2cc(Cl)cc(Cl)c2OC)cc1N1CCNCC1
inactive: [1] | [2] | [3] | [4] | [5] | [6]

C=CC(=O)N1CCCN(c2cc(NCCC(=O)O)nc(-c3ccccn3)n2)CC1
inactive: [1] | [2] | [3] | [4] | [5] | [6]

CC(=O)O[C@@H]1C[C@@]23C[C@@]24CC[C@H](O[C@@H]2OC[C@H](O)[C@H](O)[C@H]2O)C(C)(C)[C@@H]4CC[C@H]3[C@]2(C)[C@@H](O)C34O[C@H](C[C@@H](C)[C@@H]3[C@@]12C)[C@@H](C(C)(C)O)O4
inactive: [1] | [2] | [3] | [4] | [5] | [6]

NC(N)=N/N=C/c1ccccc1Cl
inactive: [1] | [2] | [3] | [4] | [5] | [6]

OC(c1ccc(-c2ccc(CN3CCN(Cc4ccncc4)CC3)cc2)c(F)c1)(C(F)(F)F)C(F)(F)F
inactive: [1] | [2] | [3] | [4] | [5] | [6]

CC(C)(C)c1ccc(NC(=O)N2CCN(c3ncccc3Cl)CC2)cc1
inactive: [1] | [2] | [3] | [4] | [5] | [6]

COc1ccc(S(=O)(=O)N2CCC[C@H]2C(=O)Nc2cc(C)cc(C)c2)cc1
inactive: [1] | [2] | [3] | [4] | [6]

C[C@@H](Nc1ncnc2[nH]c(-c3ccc(O)cc3)cc12)c1ccccc1
inactive: [1] | [2] | [3] | [5] | [6]
active: [4] 1.34 µM

CC(C)c1ccccc1OC(=O)NCCc1ccc2ccccc2c1
inactive: [1] | [2] | [3] | [4] | [6]

Cc1[nH]c2ccc(F)cc2c1-c1nc2c3cccnc3c3ncccc3c2[nH]1
inactive: [1] | [2] | [3] | [5]

C[C@@H]1C[C@H](C)CN(CCC(=O)Nc2ccc(Br)cc2)C1
inactive: [1] | [2] | [3] | [4] | [6]

CCCCOC(=O)NS(=O)(=O)c1sc(CC(C)C)cc1-c1ccc(Cn2ccnc2)cc1
inactive: [1] | [2] | [3] | [4] | [6]

O=C(Nc1ccc(N(Cc2ccsc2)C(=O)Cn2nnc3ccccc32)cc1)C1CC1
inactive: [1] | [2] | [3] | [4] | [6]

CC(C)(Cc1nc(-c2ccc(O)cn2)no1)C(=O)NC1=C(C(=O)O)CCCC1
inactive: [1] | [2] | [3] | [4] | [6]

C=C1CCC2C(C)(C)CCCC2(C)C1CC/C(C)=C\CO (centres undefined)
inactive: [1] | [2] | [3] | [4] | [6]

CC(=O)OC1C(O)CC2(C)C(CCC3(C)C2CC=C2C4C5(CCC(CO[C@@H]6O[C@H](CO)[C@@H](O)[C@H](O)[C@H]6O)(OC5=O)C4(C)O)C(O)CC23C)C1(C)C (some centres undefined)
inactive: [1] | [2] | [3] | [5]

Cc1nnc(-c2ccc(-c3ccc(C(=O)Nc4ccc(O)c(N5CCN(C)CC5)c4)cc3)c(C)c2)o1
inactive: [1] | [2] | [3]
active: [5] 1.51 µM

Cc1cc(CS(=O)(=O)c2ccccc2)cc(OCc2ccc(CN3CCCC3CO)cc2)c1 (centres undefined)
inactive: [1] | [2] | [3] | [4] | [6]

COc1ccc(-c2ccc3c(N4CCOCC4C)nc(N4CCOCC4C)nc3n2)cc1CO (centres undefined)
inactive: [3] | [4] | [6]
active: [1] 18 µM | [2] 10.1 µM

CC(=O)OC1C(=O)C2C3OCC4=C3[C@@](C)(CC[C@@H]4O)CC[C@]2(C)[C@H]1C(C)C (some centres undefined)
inactive: [1] | [2] | [3] | [5]

COc1c(F)cccc1C(=O)N1C[C@@H](C)CC[C@H]1CNc1ccc(Br)cn1
inactive: [1] | [2] | [3] | [4] | [6]

NCCOc1cc(C(=O)Nc2cc(OCCN)c3ccccc3n2)nc(C(=O)Nc2cc(OCCN)c3ccccc3n2)c1
inactive: [1] | [2] | [3] | [5]

C#Cc1cccc(Nc2nc3cc(C(=O)O)ccc3c3cncnc23)c1
inactive: [1] | [2] | [3] | [4] | [6]

CC(=O)O[C@@H]1C2=C(O)C(=O)[C@](C)(OC(C)=O)C(=O)C2=CO[C@@]12O[C@@H](C)CC[C@H]2OC(C)=O
inactive: [1] | [2] | [3] | [5]

Cn1ncc(Cl)c1-c1cc(C(=O)N[C@H](CN)Cc2ccc(F)c(F)c2)sc1Cl
inactive: [1] | [2] | [3] | [4] | [6]

COc1cc(CCC2=NN=C(NC(=O)c3ccc(N4C[C@@H](C)N[C@@H](C)C4)cc3)C2)cc(OC)c1
inactive: [1] | [2] | [3] | [4] | [6]

CC(C)CCNc1ncccc1C(=O)N1CCN(Cc2ccccc2)CC1
inactive: [1] | [2] | [3] | [4] | [6]

O=C(NO)c1cnc(N2CCN(S(=O)(=O)c3ccc4ccccc4c3)CC2)nc1
inactive: [1] | [2] | [3] | [5]

C/C=C(\C)[C@@H]1C(C)=C[C@@H]2[C@H]([C@@H]1/C=C/C=C/C(=O)O)[C@@H](C)CC[C@@H]2O
inactive: [1] | [2] | [3] | [5]

O=C(NCCN1CCN(c2cccc3ccc(O)cc23)CC1)c1ccc(F)cc1
inactive: [1] | [2] | [3] | [5]

COc1cc2c(cc1OCCCN1CCCC1)N=C(N)C21CCC1
inactive: [1] | [2] | [3] | [5]

C=CC(C)(O)CC/C=C(/C)COC(=O)C(C)C1CCC(C)(C=C)O1 (centres undefined)
inactive: [1] | [2] | [3] | [4] | [6]

C=C1CC[C@@H](O)[C@]2(C)CC[C@H]3C(=C)C(=O)O[C@@H]3[C@@H]12
inactive: [1] | [2] | [3] | [5]

CCOC(=O)C1=Cc2ccc(C(F)(F)C(F)(F)F)cc2N=C(N)C1
inactive: [1] | [2] | [3] | [4] | [6]

O=C(NC[C@H](O)CN1CCc2ccccc2C1)c1ccnc(NC2CCC2)c1
inactive: [1] | [2] | [3] | [4] | [6]

O=C(O)CCc1nccc2c1[nH]c1ccccc12
active: [1] 25.5 µM | [2] 22.7 µM
inactive: [3] | [5]

COc1ccc(CNc2nc(N(CCO)CCO)nc3c2ncn3C(C)C)cc1
inactive: [1] | [2] | [3] | [5]

CC(=O)OC[C@]12[C@H](OC(C)=O)C(=O)[C@@H]3[C@@H](O)[C@@]14O[C@@]3(C)COC(=O)c1cccnc1[C@@H](C)[C@H](C)C(=O)O[C@@H]([C@H](O)[C@@H]2OC(C)=O)[C@]4(C)O
inactive: [1] | [2] | [3] | [5]

CN1CC[C@@H](c2c(O)cc(O)c3c(=O)cc(-c4ccc(C(F)(F)F)cc4Cl)oc23)[C@@H]1CO
inactive: [1] | [2] | [3] | [5]

CC(C)CC(=O)c1c(O)cc2c(c1O)C(CC(C)C)C1=C(O2)C(C)(C)C(=O)C(C)(C)C1=O (centres undefined)
inactive: [1] | [2] | [3] | [5]

COc1cc(CCc2ccc(OCC=C(C)C)cc2)cc(OC)c1OC
inactive: [1] | [2] | [3] | [5]

CC1(C)SCCN(S(=O)(=O)c2ccc(Oc3ccncc3)cc2)[C@H]1C(=O)NO
inactive: [1] | [2] | [3] | [5]

Cc1cccc(-c2[nH]ncc2-c2ccnc3ccccc23)n1
inactive: [1] | [2] | [3] | [4] | [6]

Cc1cc(C(=O)Nc2cc(Oc3ccc4nc(NC(=O)C5CC5)cn4n3)ccc2C)n(C)n1
inactive: [1] | [3] | [4] | [6]
active: [2] 25.5 µM

CC1(C)CCCC2(C)C1C(OC(=O)/C=C/C=C/C=O)C=C1COC(=O)C12O (centres undefined)
inactive: [1] | [2] | [3] | [4] | [6]

C[C@H](Nc1ncnc2nc[nH]c12)c1cc2cccc(Cl)c2c(=O)n1-c1ccccc1
inactive: [1] | [2] | [3] | [4] | [6]

CNC(=O)COC(=O)N1CCC(CCc2ccc(Cl)cc2)CC1
inactive: [1] | [2] | [3] | [4] | [6]

COc1ccc(-c2ccccc2)cc1NS(=O)(=O)c1cc(Cl)cc(Cl)c1O
active: [5] 7.38 µM
inactive: [1] | [2] | [3]
